Reference: PubChem BioAssay
Calls of active or inactive are those of the source. Unless noted, no rule for the calls is given here.

Key:
[1] = anti-His antibody binders, primary screen, artefact control for SMM control protein annotation, biochemical, small-molecule microarray, 635 nm fluorescence (AID 1128); settings: anti-His Alexa647 antibody binding, higher = more signal;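 also: score merges feature fluorescence with signal-to-noise for each printed compound spot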
[2] = system: Human papillomavirus type 1a E7 protein (residues 1-88); assay: HPV1a E7 small-molecule binders, primary screen, biochemical, small-molecule microarray, residues 1-88, 635 nm (AID 1129); settings: small-molecule microarray binding, fluorescence 635 nm; higher = more signal
[3] = target: Focal adhesion kinase 1 (Homo sapiens) (UniProt Q05397); assay: small-molecule microarray binders of FAK, primary screen, biochemical, 635/667 nm fluorescence, BSA, DTT (AID 1130); settings: PTK2 binding, 635 nm fluorescence, higher = more signal;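 also: composite of spot emission at 667 nm and signal to noise over triplicate slides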
[4] = system: Fibrinogen (Alexa647-labelled); assay: fibrinogen binders on compound microarrays, profiling panel, artefact control for SMM control-protein annotation, biochemical, small-molecule microarray, 635/667 nm fluorescence (AID 1131); settings: fibrinogen-A647 binding fluorescence, higher = more signal;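 also: z-score merges 667 nm fluorescence with per-spot signal-to-noise over triplicate slides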
[5] = target: Follistatin (Homo sapiens) (UniProt P19883); assay: follistatin binders on small-molecule microarrays, primary screen, biochemical, small-molecule microarray, 635/667 nm fluorescence (AID 1132); settings: FST binding, 635 nm fluorescence, higher = more signal
[6] = target: Fibroblast growth factor 2 (Homo sapiens) (UniProt P09038); assay: FGF2 binders on small-molecule microarrays, primary screen, biochemical, small-molecule microarray, 635/667 nm fluorescence (AID 1133); settings: small-molecule microarray binding, FGF2, fluorescence 635/667; higher = more signal
[7] = mitochondrial membrane potential change in A549 cells, profiling panel, cell-based, JC-1 fluorescence, basal, 24 h, 100 nL (AID 1138); settings: higher = more signal;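 also: A549 lung adenocarcinoma cells under basal conditions with no added stimulus; test concentration not given here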
Lefty1 = Lefty1 binders on small-molecule microarrays, primary screen, biochemical, small-molecule microarray, 635/667 nm fluorescence (AID 1139); settings: small-molecule microarray binding, fluorescence 635/667; higher = more signal
[8] = system: wheat germ agglutinin (Triticum aestivum), Alexa647-labelled; assay: wheat germ agglutinin binders on compound microarrays, profiling panel, artefact control for SMM control-protein annotation, biochemical, small-molecule microarray, 635/667 nm fluorescence (AID 1140); settings: WGA-A647 binding, 635 nm fluorescence, higher = more signal;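 also: score merges 667 nm feature emission with signal to noise over triplicate slides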
[9] = target: Luciferin 4-monooxygenase (Photinus pyralis) (UniProt P08659); assay: firefly luciferase enzyme inhibitors, primary screen, biochemical, luminescence, purified enzyme, 2006 set (AID 1141); settings: SteadyGlo luminescence, 30 min, higher = more signal, called active from +8 up or from −8 down;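 also: cell-free assay with purified firefly luciferase at 100 ng per well in PBS; test concentration not given here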
[10] = system: Wnt5a (protein binding on small-molecule microarray); assay: Wnt5a binders on small-molecule microarray, primary screen, biophysical, 635/667 nm fluorescence (AID 1142); settings: 635 nm fluorescence, higher = more signal;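 also: fluorescence read at 667 nm with signal to noise per printed feature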
[11] = cell viability in Huh7 cells, primary screen, cytotoxicity control for HCV replication inhibitor project, CellTiter-Glo luminescence, basal, 48 h (AID 1143); settings: Huh7 HCV replicon, higher = more signal, called active from +8 up or from −8 down;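 also: Huh7 hepatoma cells carrying a hepatitis C replication reporter with no stimulus; test concentration not given here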
[12] = P. aeruginosa biofilm formation inhibitors, primary screen, PAO1 strain, BacTiter-Glo luminescence, LB-PBS (AID 1144); settings: 12 h, higher = more signal
[13] = CREB reporter modulators without forskolin, primary screen, cell-based, PC12, CRE-LacZ reporter, unstimulated (AID 1145); settings: no forskolin, luminescence, 4.5 h, higher = more signal, called active from +8 up or from −8 down
[14] = CREB reporter modulators under forskolin, primary screen, cell-based, PC12, CRE-LacZ reporter, forskolin-stimulated (AID 1146); settings: luminescence, 4.5 h, higher = more signal, called active from +8 up or from −8 down;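 also: PC12 cells with 6xCRE LacZ reporter stimulated by forskolin 10 µM; beta-galactosidase reporter signal reflecting CREB driven transcription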
[15] = target: Streptavidin (Streptomyces avidinii) (UniProt P22629); assay: streptavidin binders on small-molecule microarray, primary screen, artefact control for SMM compound annotation, biophysical, 635/667 nm fluorescence (AID 1147); settings: streptavidin binding, higher = more signal;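 also: signal reflects streptavidin binding to arrayed compounds as a control protein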
[16] = small-molecule binders of probe aInhba, primary screen, biochemical, small-molecule microarray, 635/667 nm fluorescence (AID 1148); settings: higher = more signal;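 also: score merges 667nm spot fluorescence with signal-to-noise for antibody binding to printed compounds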
Torsin-1A (Homo sapiens) [17] = target: Torsin-1A (Homo sapiens) (UniProt O14656); assay: torsin A binders from cell lysate, primary screen, small-molecule microarray, wild-type, 635/667 nm (AID 1149); settings: COS7 hTOR1A-WT lysate, 635 nm fluorescence, higher = more signal
Torsin-1A (Homo sapiens) [18] = target: Torsin-1A (Homo sapiens) (UniProt O14656); assay: small-molecule binders of mutant TOR1A in lysate, primary screen, cell lysate, small-molecule microarray, COS7 lysate, 635/667 nm fluorescence (AID 1150); settings: COS7 hTOR1A mutant lysate, 635 nm fluorescence, higher = more signal;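 also: score pools 667 nm emission and signal to noise measuring lysate protein binding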
[19] = system: Sonic hedgehog protein (Shh); assay: small-molecule binders of Shh protein, primary screen, biochemical, small-molecule microarray, 635/667 nm fluorescence (AID 1151); settings: small-molecule microarray binding, 635 nm fluorescence; higher = more signal;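 also: Shh protein binding to compounds spotted on small-molecule microarray slides; score combines spot fluorescence intensity with signal-to-noise across triplicate slides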

Chain of Focal adhesion kinase 1 (Homo sapiens) (Q05397 whole entry, looked up): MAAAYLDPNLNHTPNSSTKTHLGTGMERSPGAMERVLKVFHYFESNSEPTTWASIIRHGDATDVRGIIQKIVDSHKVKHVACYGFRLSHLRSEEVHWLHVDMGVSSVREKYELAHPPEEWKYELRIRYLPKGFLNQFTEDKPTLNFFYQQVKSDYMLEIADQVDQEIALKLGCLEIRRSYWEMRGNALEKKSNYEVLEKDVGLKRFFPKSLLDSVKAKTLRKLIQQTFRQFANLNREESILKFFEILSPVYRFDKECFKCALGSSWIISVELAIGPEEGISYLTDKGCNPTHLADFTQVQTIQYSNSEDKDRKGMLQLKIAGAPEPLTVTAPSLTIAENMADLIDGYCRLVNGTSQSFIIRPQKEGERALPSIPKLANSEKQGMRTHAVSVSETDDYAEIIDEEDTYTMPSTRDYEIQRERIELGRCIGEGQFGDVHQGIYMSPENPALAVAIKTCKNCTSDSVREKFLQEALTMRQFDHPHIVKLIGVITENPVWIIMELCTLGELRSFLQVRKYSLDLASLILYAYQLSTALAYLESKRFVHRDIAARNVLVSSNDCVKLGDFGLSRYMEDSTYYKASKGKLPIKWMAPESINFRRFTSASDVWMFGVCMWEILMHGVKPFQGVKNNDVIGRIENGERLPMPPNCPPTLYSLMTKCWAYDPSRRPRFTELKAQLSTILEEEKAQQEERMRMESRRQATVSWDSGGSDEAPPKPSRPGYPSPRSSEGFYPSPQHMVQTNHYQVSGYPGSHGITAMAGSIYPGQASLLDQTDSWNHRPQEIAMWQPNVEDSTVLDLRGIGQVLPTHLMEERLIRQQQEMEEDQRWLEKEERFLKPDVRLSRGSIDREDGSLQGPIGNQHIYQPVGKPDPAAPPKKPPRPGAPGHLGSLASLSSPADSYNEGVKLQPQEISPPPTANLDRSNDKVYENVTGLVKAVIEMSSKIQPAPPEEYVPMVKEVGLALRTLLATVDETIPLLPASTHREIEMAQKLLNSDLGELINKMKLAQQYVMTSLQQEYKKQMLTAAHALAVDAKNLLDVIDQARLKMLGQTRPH
Chain of Fibroblast growth factor 2 (Homo sapiens) (P09038 whole entry, looked up): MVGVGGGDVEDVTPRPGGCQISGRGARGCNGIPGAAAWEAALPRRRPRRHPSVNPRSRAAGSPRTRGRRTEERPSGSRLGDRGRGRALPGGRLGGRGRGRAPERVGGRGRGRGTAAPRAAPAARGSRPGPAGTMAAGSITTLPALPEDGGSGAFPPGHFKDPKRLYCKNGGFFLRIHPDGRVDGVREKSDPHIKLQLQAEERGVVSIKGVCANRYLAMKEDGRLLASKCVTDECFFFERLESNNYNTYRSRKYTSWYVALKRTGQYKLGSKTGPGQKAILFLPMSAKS
Chain of Luciferin 4-monooxygenase (Photinus pyralis) (P08659 whole entry, looked up): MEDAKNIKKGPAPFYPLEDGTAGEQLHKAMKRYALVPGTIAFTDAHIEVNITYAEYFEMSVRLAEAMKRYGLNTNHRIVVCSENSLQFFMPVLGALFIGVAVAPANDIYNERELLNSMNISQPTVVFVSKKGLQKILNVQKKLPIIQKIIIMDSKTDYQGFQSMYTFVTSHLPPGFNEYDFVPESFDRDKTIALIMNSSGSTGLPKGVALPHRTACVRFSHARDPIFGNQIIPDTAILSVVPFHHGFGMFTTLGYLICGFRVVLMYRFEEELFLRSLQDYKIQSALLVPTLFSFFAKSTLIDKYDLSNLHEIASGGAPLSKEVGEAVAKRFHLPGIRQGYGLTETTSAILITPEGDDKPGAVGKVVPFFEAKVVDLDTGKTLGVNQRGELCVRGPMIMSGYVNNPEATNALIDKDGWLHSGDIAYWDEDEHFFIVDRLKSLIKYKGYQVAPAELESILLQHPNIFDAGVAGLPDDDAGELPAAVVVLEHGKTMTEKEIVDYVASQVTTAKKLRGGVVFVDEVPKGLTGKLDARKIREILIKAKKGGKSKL
Chain of Torsin-1A (Homo sapiens) (O14656 whole entry, looked up): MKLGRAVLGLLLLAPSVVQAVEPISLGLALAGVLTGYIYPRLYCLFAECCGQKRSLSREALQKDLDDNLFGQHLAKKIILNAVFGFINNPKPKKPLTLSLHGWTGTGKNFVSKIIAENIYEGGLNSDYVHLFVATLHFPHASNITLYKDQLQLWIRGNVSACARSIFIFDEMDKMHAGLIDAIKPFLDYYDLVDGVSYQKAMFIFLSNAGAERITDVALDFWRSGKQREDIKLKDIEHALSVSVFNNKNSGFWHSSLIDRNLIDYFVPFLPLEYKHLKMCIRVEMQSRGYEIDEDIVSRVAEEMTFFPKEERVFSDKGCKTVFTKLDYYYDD
Chain of Follistatin (Homo sapiens) (P19883 whole entry, looked up): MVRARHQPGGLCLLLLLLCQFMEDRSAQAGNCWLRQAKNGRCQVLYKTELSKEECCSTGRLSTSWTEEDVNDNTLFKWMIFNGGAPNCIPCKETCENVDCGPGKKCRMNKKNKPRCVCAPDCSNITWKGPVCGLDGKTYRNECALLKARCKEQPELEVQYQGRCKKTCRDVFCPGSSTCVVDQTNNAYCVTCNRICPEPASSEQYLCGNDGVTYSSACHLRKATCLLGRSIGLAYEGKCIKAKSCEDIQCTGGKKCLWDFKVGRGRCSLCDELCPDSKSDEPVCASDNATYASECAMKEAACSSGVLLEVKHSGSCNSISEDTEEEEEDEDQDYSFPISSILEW
Chain of Streptavidin (Streptomyces avidinii) (P22629 whole entry, looked up): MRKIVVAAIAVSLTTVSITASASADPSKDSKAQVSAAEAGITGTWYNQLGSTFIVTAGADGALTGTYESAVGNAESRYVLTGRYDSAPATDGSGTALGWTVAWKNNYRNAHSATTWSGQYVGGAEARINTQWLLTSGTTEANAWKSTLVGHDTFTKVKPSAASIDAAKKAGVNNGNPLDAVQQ

Structure (SMILES)	composite z-score [1]	composite z-score [2]	composite z-score [3]	composite z-score [4]	composite z-score [5]	composite z-score [6]	z-score [7]	composite z-score (Lefty1)	composite z-score [8]	z-score [9]	composite z-score [10]	z-score [11]	z-score [12]	z-score [13]	z-score [14]	composite z-score [15]	composite z-score [16]	composite z-score (Torsin-1A (Homo sapiens) [17])	composite z-score (Torsin-1A (Homo sapiens) [18])	composite z-score [19]
[N-]=[N+]=NCc1ccccc1[C@H]1OC(c2ccc(OCCCO)cc2)=N[C@@]1(CCS(=O)(=O)c1ccccc1)C(=O)NCc1ccccc1	1.41	1.2	0.13	0.941	1.36	0.623	0.453	0.189	0.703	-1.41 (inactive)	0.486	-1.14 (inactive)	0.318 (inactive)	0.549 (inactive)	-0.0054 (inactive)	1.25	0.282	0.61	0.563	-0.081
CCCCCN1CC=CC23O[C@@H]4/C=C\CCC(C)OC(=O)C4[C@H]2C(=O)N(CCCCCCO)[C@@H]3C1=O (stereo not given in full)	0.371	0.229	0.0767	-1.31	0.0532	-0.0946	1.03	0.744	-0.65	0.0812 (inactive)	-0.399	0.259 (inactive)	-0.943 (inactive)	0.467 (inactive)	0.938 (inactive)	-0.749	-0.153	-0.96	0.109	0.758
CCOC(=O)C[C@H]1[C@H](OC(=O)c2ccccc2-c2ccccc2)[C@@H](NC(=O)c2ccc3ccccc3n2)c2cc(OCCCO)ccc2N1C(=O)c1ccccc1	-0.0974	0.378	0.185	0.322	0.782	0.16	0.628	0.634	0.857	0.272 (inactive)	0.233	-0.0416 (inactive)	1.12 (inactive)	2.57 (inactive)	0.655 (inactive)	-0.197	-0.0933	-0.0653	0.182	1.37
C=C(C(=O)CC[C@@H](OC(=O)c1ccccc1-c1ccccc1C(=O)O)c1ccccc1OCCO)C(C)C	-0.186	1.23	0.183	0.532	1.46	1.77	-0.0391	1.58	0.109	-0.679 (inactive)	0.618	0.182 (inactive)	-0.695 (inactive)	3.64 (inactive)	3.34 (inactive)	-0.344	-0.0529	0.908	0.663	2.3
C=CCC(OC(C)=O)[C@@H]1[C@@H](N(Cc2cccc3ccccc23)C(=O)Cc2ccc(F)cc2)c2cc(OCCCO)ccc2N1C(=O)c1ccc(-c2ccccc2)cc1 (stereo not given in full)	-0.517	-0.0075	0.365	0.674	-0.0679	0.292	0.577	-0.62	0.507	-0.403 (inactive)	0.364	-0.227 (inactive)	-0.169 (inactive)	1.44 (inactive)	0.429 (inactive)	-0.153	0.066	0.143	0.102	0.246
O=C1C2C=CC(C(O)c3cccc(O)c3)N(Nc3ccccc3)C2C(=O)N1c1ccccc1 (stereo not given)	0.811	0.452	0.0964	0.881	0.323	-0.202	-0.319	-0.199	0.0207	0.509 (inactive)	-0.105	-2.93 (inactive)	-1.06 (inactive)	-0.14 (inactive)	1.37 (inactive)	0.318	-0.0645	-0.338	-0.283	-0.461
C=CC1c2cc(O)c(OC)cc2CCN1Cc1ccc([N+](=O)[O-])o1 (stereo not given)	3	-0.354	-0.426	0.66	0.138	-0.0471	1.3	-0.807	1.39	-1.6 (inactive)	0.17	-0.244 (inactive)	1.47 (inactive)	-0.321 (inactive)	-0.625 (inactive)	0.39	0.027	-0.17	0.745	-0.873
C=CCN1C(=O)[C@@]2(O[C@@H](CCO)[C@H]([Si](C)(C)c3ccc(OC)cc3)[C@H]2C)c2cc(N3CCOC3=O)ccc21	2.38	1.15	0.246	0.768	-0.354	-0.25	-0.658	0.0949	0.486	-1.03 (inactive)	-0.0317	-7.42 (inactive)	-0.202 (inactive)	6.34 (inactive)	-3.56 (inactive)	0.0828	-0.0695	-0.0921	0.543	-0.285
Cc1ccc(F)cc1S(=O)(=O)N[C@@H]1CCN(Cc2cccc3[nH]ccc23)C1	0.134	0.179	-0.271	-0.383	1.26	0.932	0.443	0.69	-0.227	-0.0287 (inactive)	0.148	-2.35 (inactive)	-0.0885 (inactive)	1.13 (inactive)	-0.714 (inactive)	-0.0164	0.143	0.495	0.913	0.969
